# ± gives the standard deviation.
# Key:
# Details in all cases: modulator concentration 10 µM
# [1] = system: RAW-Dual (murine macrophage reporter line); experiment: NF-kB reporter (SEAP) activity fold change vs agonist alone; higher = enhanced NF-kB activity
# In short: (§1)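 RAW-Dual murine macrophage reporter cells were plated at 50 000 per well in 384-well plates, pin-transferred compound to 10 μM final, and pre-incubated for 1 hour at 37 °C before a PRR agonist was added and the cells incubated overnight. NF-κB activity was read from supernatant SEAP with QUANTI-Blue at 620 nm absorbance, and IRF activity from Lucia luciferase with QUANTI-Luc by luminescence. Each signal was expressed as fold change by dividing by the mean agonist-only control on the same plate. Two replicate plates were averaged, with errors obtained by propagation.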
# [2] = system: RAW-Dual (murine macrophage reporter line); experiment: IRF reporter (Lucia luciferase) activity fold change vs agonist alone; higher = enhanced IRF activity
# In short: as §1
# [3] = system: RAW-Dual (murine macrophage reporter line); experiment: viability score (confluency relative to resting cells, overnight) (fraction); higher = more viable, active = viable (0.7 or more)
# In short: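 Two confluency masks, generated with IncuCyte software over all imaged wells, were applied to IncuCyte images of RAW-Dual macrophages. The cells, in 384-well plates, had been exposed overnight to 10 μM final compound. The viability score is confluency as a fraction of resting cells, and a compound met the cutoff only with both masks above 70% of resting cells.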
# [4] = agonist: CpG ODN 1826 0.5 ug/mL
Compound,"NF-kB reporter [1, 4]",NF-kB reporter ([1]; agonist: LPS 0.1 ug/mL),NF-kB reporter ([1]; agonist: MPLA […]),IRF reporter ([2]; agonist: 3'3'-cGAMP 10 ug/mL),IRF reporter ([2]; agonist: LPS 0.1 ug/mL),IRF reporter ([2]; agonist: MPLA […]),viability score [3]
COc1ccc(CNC(=O)NCC#CCOc2cccc(C(F)(F)F)c2)cc1OC,1.07 ± 0.11,1.07 ± 0.098,0.95 ± 0.063,1.01 ± 0.05,1.09 ± 0.13,1.13 ± 0.29,1.01 (active)
CC(=O)C1=C(C)OC2(O)c3ccccc3C(=O)C12O (stereo unspecified),0.903 ± 0.11,0.947 ± 0.089,1.23 ± 0.13,0.831 ± 0.029,1.02 ± 0.18,0.824 ± 0.12,0.945 (active)
Br.O=S(=O)(c1ccc(-c2csc(Nc3ccc(Cl)cc3)n2)cc1)N1CCCC1,0.941 ± 0.15,1.04 ± 0.13,0.869 ± 0.069,0.885 ± 0.026,1.19 ± 0.17,1.48 ± 0.28,0.991 (active)
Cc1ccccc1C(OCCN(C)C)c1ccccc1.O=C(O)CC(O)(CC(=O)O)C(=O)O (stereo unspecified),1.35 ± 0.36,1.34 ± 0.23,2.11 ± 1,0.582 ± 0.024,1.51 ± 0.14,1.25 ± 0.12,0.981 (active)
O=C(C(Cl)Cl)N1CCN(Cc2ccccc2)CC1,0.881 ± 0.068,0.67 ± 0.077,0.709 ± 0.072,0.712 ± 0.032,1.25 ± 0.18,1.28 ± 0.24,1.01 (active)
COc1ccc(OC2CCN(C(=O)C3CCOC3)C2)nn1 (stereo unspecified),0.955 ± 0.12,1.04 ± 0.1,0.949 ± 0.11,1 ± 0.083,1.12 ± 0.072,1.23 ± 0.14,0.999 (active)
CC(CCc1ccccc1)NCC(O)c1ccc(O)c(C(N)=O)c1.Cl (stereo unspecified),1.04 ± 0.15,1.18 ± 0.088,1.1 ± 0.061,0.944 ± 0.033,1.11 ± 0.095,1.22 ± 0.23,0.984 (active)
Cc1ccc(C(=O)NC(Oc2ccc3ccccc3c2)C(Br)(Br)Br)cc1 (stereo unspecified),0.799 ± 0.045,1.02 ± 0.092,0.86 ± 0.053,0.598 ± 0.047,1.51 ± 0.12,1.27 ± 0.14,0.998 (active)
O=C(C(c1ccccc1)c1ccccc1)N1CCC(n2nccn2)CC1,1 ± 0.054,1.09 ± 0.13,0.904 ± 0.063,0.989 ± 0.053,1.25 ± 0.078,1.16 ± 0.12,0.999 (active)
C[N+]1(C)CCC(OC(=O)C(O)(c2ccccc2)C2CCCC2)C1 (stereo unspecified) [Prestw-746],0.923 ± 0.061,0.998 ± 0.066,0.943 ± 0.062,0.949 ± 0.031,1.24 ± 0.16,1.13 ± 0.17,1.01 (active)
O=S(=O)(Cc1ccccc1)Nc1ccccn1,0.951 ± 0.054,1.03 ± 0.084,0.893 ± 0.067,0.961 ± 0.032,1.49 ± 0.13,1.27 ± 0.15,1 (active)
Nc1ncn(C2O[C@H](CO)[C@@H](O)[C@H]2O)c(=O)n1 (stereo partly specified) [Prestw-866],2.01 ± 0.35,1.24 ± 0.18,4.32 ± 0.33,0.508 ± 0.033,0.622 ± 0.14,0.747 ± 0.1,0.806 (active)
O=C(NCC(O)Cn1ccccc1=O)c1ccc(Cl)s1 (stereo unspecified),0.94 ± 0.1,0.869 ± 0.087,1.01 ± 0.087,1.02 ± 0.047,1.41 ± 0.09,1.46 ± 0.12,1 (active)
